# Source: PubChem (ICCB-Longwood Screening Facility, Harvard Medical School)
# Sa helicase inh: inhibitors of S. aureus replicative helicase, primary screen, biochemical, fluorescence unwinding readout; inhibition, % (concentration not given with the values); AID 485395, 2010; replicative DNA helicase (DnaC/DnaB), Staphylococcus aureus; 120,000 compounds, 0.05% hits; purified S. aureus helicase, fluorescence unwinding assay; in the data active = inhibition above about 25%, passing the limit was not always enough;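 also: 0% = mean of negative control wells and 100% = mean of positive control wells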
# Sa growth inh: S. aureus growth inhibition at 42 and 30 °C, primary screen, LtaS inhibitor project, RN4220, two temperatures; OD600, 20 h, 42 °C; active compounds read low; relative growth, % (test concentration not listed); 170,000 compounds, 0.53% hits;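 active = relative growth at most 50% at the other temperature and 20+ points below 30 °C, or under 10% at both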
# The depositor's hits bear a star; · = no result given; ! = not confirmed by another sample. Rows were chosen to be rich in hits. Some 0.52% of all compounds tested hit in one or more screens of this group.
SMILES,Sa helicase inh,Sa growth inh
CNC(=O)Sc1ccccc1Cl,·,-0.6*
CC(=O)Nc1ccc(NC(=O)c2ccc(NC(C)=O)cc2)cc1,-1,95
CN1C(=O)S/C(=C/c2ccc(-c3ccc(C(=O)O)c(Cl)c3)o2)C1=O,12,58
Cc1ccc2oc(-c3ccccc3)cc(=NCCN(C)C)c2c1,37,112
CCn1c(C)nc2cc(-c3nnc(Nc4ccc(Cl)cc4)s3)ccc21,10,69
N#C/C(=N\Nc1ccc(F)cc1)C(N)=S,-23,0.0*
CC(C)=NNc1nc(Cl)c(C#N)c(Cl)c1Cl,·,6.4*
Cn1c(=O)n(C)c2cc(N3CCCCC3)c(NS(C)(=O)=O)cc21,-18,81
CCc1cc(=O)oc2c(O)c(O)ccc12,11,102
CC1(C)S[C@@H]2[C@H](NC(=O)COc3ccccc3)C(=O)N2[C@H]1C(=O)O,·,-0.9*
N#C/C(=C(/O)c1ccc(C(=O)c2ccccc2)cc1)c1nc2ccccc2s1,-32,74
CCC(=O)Nc1nc2ccccc2s1,-14,90
O=C(NCSCc1cccc(C(F)(F)F)c1)Nc1ccc(F)c(Cl)c1,·,9.0*
NC(=O)CSc1nnc(C2CC2)n1C1CC1,1,92
O=C(/C=C/C(=O)c1ccccc1)c1ccccc1,32,-0.4*
O=C(O)CNCC(O)Cn1c2ccccc2c2ccccc21 (stereo not given),22,110
COc1c(I)cc(Cl)c2cccnc12,·,88
CC1(C)S[C@@H]2[C@H](NC(=O)[C@H](N)c3ccccc3)C(=O)N2[C@H]1C(=O)O,·,-0.9*!
Cc1cc(C(=O)Nc2ccc(N3CCOCC3)cc2)no1,12,97
COc1ccc(OCCCn2ccnc2)cc1,10,84
Cc1ccc(C(=O)OC2=C(c3ccccc3)C(=O)c3ccccc3C2=O)cc1,9,78
COc1cccc(Cn2nnc3c(=O)[nH]c(C4CCN(C(=O)c5ccccc5Cl)CC4)nc32)c1,·,0.4*
Cn1nc(-c2ccc(F)cc2)nc2c(=O)n(C)c(=O)nc1-2,-132,0.2*
O=C1/C(=C/c2cccnc2)CCCC/C1=C\c1cccnc1,-16,·
CCN1/C(=C\C=C2\C(=O)N(C)C(=S)N2C)Sc2ccccc21,-3,81
SMILES,Sa helicase inh,Sa growth inh
CCc1ccc[n+](-c2[nH]c(=O)sc2/C=N/N=C(/N)[O-])c1,-13,97
CC1=C(C(N)=O)C(c2ccccc2)n2ncnc2N1 (stereo not given),21,95
O=S(=O)(c1ccc(Cl)cc1)N1CCN(Cn2nnc(-c3ccccc3)n2)CC1,-12,94
O=C(NCc1cccnc1)/C(=C\c1cccc(Oc2ccccc2)c1)S(=O)(=O)c1ccccc1,17,-1.3*
Cc1nc(-c2ccccn2)nc(SCC(=O)c2ccccc2)c1Cl,·,106
CCN1C=C/C(=C\c2cc[n+](CC)c3ccccc23)c2ccccc21,82*,5.5*
COC1=CC(=O)c2ccccc2C1=O,29,1.0*
O=C(Cc1ccccc1)Oc1cccc2cccnc12,21,·
O=C(Nc1nnc(SCc2cccc(F)c2)s1)C1CCCCC1,-22,·
CC1CC(O)NN=C1c1ccc2nc(COc3ccccc3O)[nH]c2c1 (stereo not given),10,63
CCOCCCn1c(C)c(C)c(C#N)c1N,-45,93
O=C1CSC(=S)N1c1cccc(C(F)(F)F)c1,-2,·
CCOC(=O)C1=C(C)Nc2ccccc2N=C1NC(=O)C1CCN(S(=O)(=O)c2ccccc2)CC1,-2,110
CC(=O)O[C@H]1C[C@@]2(C)[C@@H](C[C@@H](O)C3[C@]2(C)CC[C@H]2[C@H](C)[C@H](O)CC[C@]32C)/C1=C(/CCC=C(C)C)C(=O)O (stereo not given in full),·,0.6*
CC(NC(=O)CSc1nc(N)cc(=O)[nH]1)c1ccccc1 (stereo not given),-2,119
O/N=C/c1ccc(Cl)cc1,6,96
Cc1cccc2nc(-c3ccco3)c(Nc3ccc4c(c3)OCO4)n12,·,111
CC1CCC(C(C)C)C(NC(=S)Nc2cccc(F)c2)C1 (stereo not given),·,-0.8*
CCC1OC(=O)[C@H](C)C(=O)[C@H](C)[C@@H](OC2O[C@H](C)C[C@H](N(C)C)[C@H]2O)[C@](C)(OC)C[C@@H](C)C(=O)[C@H](C)[C@H]2N(CCCCn3cnc(-c4cccnc4)c3)C(=O)OC12C (stereo not given in full),·,-1.0*
CCOc1ccc(S(=O)(=O)/N=C2/C=C(Sc3ncn[nH]3)C(=O)c3ccccc32)cc1,-106,22
CC12CCC(=O)N1C(C(=O)OCC(=O)N1CCN(S(=O)(=O)c3ccc4ccccc4c3)CC1)CS2 (stereo not given),-1,90
C/C(=N\NC(=O)c1cc(Br)ccc1O)c1ccccn1,4,3.1*
CC(=O)NCCCc1nc2ccccc2[nH]1,2,·
COCCNC(=O)c1ccc2c(=O)n3c(nc2c1)CCCCC3,19,104
CN(C)c1cc(C(=O)O)ccn1,-3,95
SMILES,Sa helicase inh,Sa growth inh
COC(NC(=O)Nc1nc2ccccc2s1)(C(F)(F)F)C(F)(F)F,3,5.5*
COc1ccc(N(Cc2ccccc2)C(=O)c2nc(SC)ncc2Cl)cc1,·,103
O=C(c1cc2ccc3cccnc3c2[nH]1)N1CCN(Cc2ccccc2)CC1,-19,79
CCOc1ccc(C(=O)C(C)Sc2nc(-c3ccco3)c(C#N)c(=O)[nH]2)cc1 (stereo not given),3,81
CC1C/C(=N/Nc2nc3ccccc3[nH]2)CC(C)(C)C1 (stereo not given),11,83
CCc1nnc(NC(=O)c2ccc(S(=O)(=O)N(C)c3ccccc3)cc2)o1,10,15
O=C(O)C1CC(=O)N(CCC23CC4CC(CC(C4)C2)C3)C(=Nc2ccc(Cl)cc2)S1 (stereo not given),18,-0.5*
CCOc1cc(/C=C2/SC(=N)N(c3nccs3)C2=O)ccc1OCCN1CCOCC1,9,8.0*
O=C(Oc1c(C(=O)c2ccccc2)sc2ccccc12)c1ccco1,6,1.7*
Cc1nn(CCC(N)=S)c2nc(-c3ccccc3)ccc12,26,103
C=CCN1C(=O)S/C(=C/c2ccc(OC)c(OCC)c2)C1=O,3,108
CN(C)c1ccc(C2=CC=CC(=C3C=CC(=[N+](C)C)C=C3)O2)cc1,74*,2.5*
O=C1OCCN1/N=C/c1ccc([N+](=O)[O-])o1,·,-0.9*
c1ccc(CN2CCN(CCN3CCCCC3)CC2)cc1,1,98
COc1ccc(C(c2c(C)[nH]c3ccccc23)N2CCCC2)cc1 (stereo not given),21,·
CCN1/C(=C/c2ccc3ccccc3[n+]2CC)Sc2cc(NC(C)=O)ccc21,6,101
CCCCNc1ccc(C(F)(F)F)cc1N,7,77
C=CCn1c(=N)n(CC(=O)c2ccc(-c3ccccc3)cc2)c2ccccc21,13,5.3*
COc1ccc(CN2CCN(c3cccc(C(F)(F)F)c3)CC2)cc1C,·,112
Cc1cccc2nc(-c3ccccn3)c(Nc3ccccc3)n12,·,103
Cc1oc2c(c1C(=O)N1CCc3ccccc3C1)C(=O)c1ccccc1C2=O,6,6.5*
COc1cccc(C(=O)N/C(=C\c2cccnc2)C(=O)N2CC3CC(C2)c2cccc(=O)n2C3)c1 (stereo not given),2,87
